The text below walks through data of PubChem BioAssay (NCATS).

A short description of assay [1]: qHTS for Inhibitors of Plasmodium falciparum (GB4) proliferation (AID 504315). Note: nearly all actives have a fitted effect of over 50% in size. Note: potency is the fitted concentration of half-maximal effect. In a few lines: (§1)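 Parasite growth measured as SYBR Green DNA fluorescence (ex 485, em 535 nm) after overnight lysis following 72 h culture at 37 °C, 0.3% parasitemia, 2.5% hematocrit. Values normalized against DMSO and 0.29 uM artemisinin controls, with plate-stack correction.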
The nature of assay [2]: qHTS for Inhibitors of Plasmodium falciparum (HB3) proliferation (AID 504318). Note: nearly all actives have a fitted effect of over 60% in size. Note: potency is the fitted concentration of half-maximal effect. In a few lines: as §1
In general terms: qHTS replaces the single test concentration by a dilution series.

The nature of assay [3]: qHTS for Inhibitors of Plasmodium falciparum (CP250) proliferation (AID 504320). Note: potency is the fitted concentration of half-maximal effect. Put shortly: as §1
A short description of assay [4]: qHTS for Inhibitors of Plasmodium falciparum (7G8) proliferation (AID 504316). Note: nearly all actives have a fitted effect of over 65% in size. Note: potency is the fitted concentration of half-maximal effect. In a few lines:
as §1

For assay [5], the target named is Cytochrome P450 3A4 (Homo sapiens) (UniProt P08684). The experiment in a line: qHTS Assay for Activators of Cytochrome P450 3A4 (AID 885). Note: nearly all actives have a fitted effect of over 65% in size. In a few lines: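 Human CYP3A4 dealkylates Luciferin-PPXE to luciferin, which luciferase detection converts to light. Substrate was at its KM (25uM), buffer 200mM KPO4, reaction 60 min at RT.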
Assay [6] concerns the target Cytochrome P450 2C19 (Homo sapiens) (UniProt P33261). Briefly: qHTS Assay for Inhibitors and Substrates of Cytochrome P450 2C19 (AID 899). Note: % is set by controls: 0 for no effect and ±100 for the full control effect; nearly all actives have a fitted effect of over 60% in size. Put shortly: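 5nM enzyme + 10uM Luciferin-H EGE (=KM), 50mM KPO4; cpd pin-transferred, 10 min 37C; NADPH regen, 60 min 37C; stopped w/ luciferin detection reagent, 20 min; luminescence. Normalized to 57uM ketoconazole (AC100).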

Unmarked numbers belong to inactive results. Inconclusive results are not listed. Calls of active or inactive are those of the source. Calls come from the whole dose curve; as a rule, active = well fitted curve in the direction sought with a large enough effect; inconclusive = small, poorly fitted or top-dose-only effect, or another doubt; inactive = no such curve, though single readings can be large; an effect the other way counts as inactive or inconclusive.

Cytochrome P450 3A4 (Homo sapiens), sequence (P08684 whole entry, looked up): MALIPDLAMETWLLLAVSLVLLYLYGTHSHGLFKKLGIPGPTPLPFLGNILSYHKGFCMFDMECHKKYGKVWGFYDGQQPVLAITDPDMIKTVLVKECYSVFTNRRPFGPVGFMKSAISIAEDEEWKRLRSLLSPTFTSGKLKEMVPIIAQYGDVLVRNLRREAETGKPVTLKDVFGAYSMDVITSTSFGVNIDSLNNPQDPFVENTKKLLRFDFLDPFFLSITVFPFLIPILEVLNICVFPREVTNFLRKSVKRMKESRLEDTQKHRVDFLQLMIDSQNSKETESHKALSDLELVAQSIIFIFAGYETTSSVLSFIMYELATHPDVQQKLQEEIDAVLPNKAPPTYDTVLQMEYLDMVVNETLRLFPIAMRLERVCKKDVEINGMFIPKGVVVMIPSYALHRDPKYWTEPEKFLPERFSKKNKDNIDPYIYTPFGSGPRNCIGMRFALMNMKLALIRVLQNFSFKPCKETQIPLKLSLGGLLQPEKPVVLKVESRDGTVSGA
Cytochrome P450 2C19 (Homo sapiens), sequence (P33261 whole entry, looked up): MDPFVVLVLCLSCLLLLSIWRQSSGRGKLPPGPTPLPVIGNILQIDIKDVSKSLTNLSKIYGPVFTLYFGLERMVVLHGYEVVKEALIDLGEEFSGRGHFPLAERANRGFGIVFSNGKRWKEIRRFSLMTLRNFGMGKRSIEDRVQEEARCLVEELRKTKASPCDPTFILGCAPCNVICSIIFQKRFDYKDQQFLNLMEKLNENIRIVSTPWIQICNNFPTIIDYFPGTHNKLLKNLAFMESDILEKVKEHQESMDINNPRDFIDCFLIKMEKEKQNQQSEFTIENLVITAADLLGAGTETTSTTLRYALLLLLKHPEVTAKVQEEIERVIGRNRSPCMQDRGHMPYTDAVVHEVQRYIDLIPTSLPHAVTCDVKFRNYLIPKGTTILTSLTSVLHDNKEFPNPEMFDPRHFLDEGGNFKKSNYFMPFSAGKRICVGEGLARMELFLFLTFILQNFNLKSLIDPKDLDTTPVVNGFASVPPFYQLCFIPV

As to `C=CCN1c2ccccc2[C@]23C[C@@H](C(=O)OC)N(C(C)=O)C2=NC(C(=O)OC)=C(C(=O)OC)[C@H]13`, the Potency entry in assay [1], in assay [2] and in assay [3] was “inactive” in each case.

Turning to `C[C@@H]1CC[C@H]2C(=O)N(Cc3cccc([N+](=O)[O-])c3)C[C@H](O)CN2[C@@H]1c1ccc(Br)cc1`, the Potency result in assay [1], in assay [4] and in assay [3] was “inactive” throughout.

In the case of `CC#CCN1c2ccccc2[C@]23C[C@@H](C(=O)OC)N(C(=O)c4ccc(Br)cc4)C2=NC(C(=O)OC)=C(C(=O)OC)[C@H]13`, the Potency entry in assay [1], in assay [2] and in assay [3] was “inactive” throughout.

With `Cc1cc2c(c(=O)n1-c1ccccc1)[C@H]1O[C@](c3ccsc3)(Cc3cc(C#N)ccc31)O2`, the Potency result in assay [1] and in assay [3] was “inactive” throughout.

`COC(=O)CCC(=O)OC1(C)C(=O)C2=CN(CCc3c[nH]c4ccccc34)C(c3ccc(OC)cc3)=CC2=C(Br)C1=O` (stereo not given): the Potency result in assay [1], in assay [2] and in assay [3] was “inactive” throughout.

Regarding `CCCCc1nc2c(c3c1C[C@H](C)OC3)CN(C(=O)NCCc1c[nH]c3ccccc13)CC2`, the Potency entry in assay [1], in assay [4], in assay [2] and in assay [3] was “inactive” each time.

As for `CC=Cc1cc2ccccc2c2c(C(=O)OC)c(C(=O)OC)c(C(=O)OC)n12`, the Potency result in assay [1], in assay [4] and in assay [3] was “inactive” each time.

In the case of `CCOC(=O)OC[C@H]1O[C@H](c2ccccc2)C=C[C@H]1OC(=O)OCC`, the Potency result in assay [1], in assay [4], in assay [2] and in assay [3] was “inactive” throughout.

Take `CCOC(=O)CN1C(=O)N(CC)C(C)=C(C(=O)OC)[C@@H]1c1ccccc1`: the Potency result in assay [1], in assay [4], in assay [2] and in assay [3] was “inactive” in each case.

As to `CCCCCC(=O)c1cc(CC(C(=O)OC)C(=O)OC)cc2cc(OC)c(OC)cc12`, in assay [5], the activity change, positive = activation was -51.6% [at 11.4 µM]. The Potency result in assay [6], in assay [1], in assay [4] and in assay [3] was “inactive” each time.

Consider `COC(=O)[C@@H]1[C@@H](C)N(CCc2cc(OC)c(OC)c(OC)c2)C(=O)N[C@H]1c1ccccc1`, for which the Potency result in assay [1] and in assay [3] was “inactive” in each case.

For `CCCNC(=O)N1C2=NC(C(=O)OC)=C(C(=O)OC)[C@@H]3N(C)c4ccccc4[C@]23C[C@H]1C(=O)OC`, the Potency result in assay [1] and in assay [3] was “inactive” in each case.

For the compound `COc1cccc([C@@H]2Oc3ccc(Br)cc3[C@H](O)[C@@H]2O)c1`, the Potency entry in assay [1], in assay [4] and in assay [3] was “inactive” in each case.

Consider `c1ccc(-c2nc(-c3cccc4ccccc34)c(Nc3ccc4ccccc4c3)o2)cc1`, for which the Potency in assay [1] and in assay [2] was 1510 nM (active) throughout.

For the compound `CCCCC1=CC2=CC(=O)C(C)(OC(=O)CC)C(=O)C2=CN1CCc1c[nH]c2ccccc12` (stereo not given), the Potency entry in assay [1], in assay [4], in assay [2] and in assay [3] was “inactive” throughout.

Turning to `COC(=O)C1=C(C(=O)OC)[C@@H]2N(C)c3ccc(OC)cc3[C@@]23C[C@@H](C(=O)OC)N(S(=O)(=O)c2c(C)noc2C)C3=N1`, the Potency entry in assay [1], in assay [2] and in assay [3] was “inactive” in each case.

Turning to `CCOC(=O)N1C2=NC(C(=O)OC)=C(C(=O)OC)[C@@H]3N(C)c4ccc(OC)cc4[C@]23C[C@H]1C(=O)OC`, the Potency entry in assay [1], in assay [4], in assay [2] and in assay [3] was “inactive” each time.

For `COC(=O)C[C@H]1c2ccccc2[C@H]2C(=C[C@@H](C)[C@H]3C(=O)N(O)C(=O)[C@H]32)N1C(=O)OC`, the Potency result in assay [1] and in assay [2] was “inactive” each time.

For the compound `COCOc1c2c(c(OCOC)c3c(OCOC)cccc13)C(=NNS(C)(=O)=O)C1=C2CCCC1`, the Potency entry in assay [1] and in assay [3] was “inactive” throughout.

On to `COc1ccc(CN2C=C3C(=O)C(C)(OC(=O)CCc4ccccc4)C(=O)C=C3C=C2c2ccc(C#N)cc2)cc1` (stereo not given), for which the Potency entry in assay [1] and in assay [3] was “inactive” in each case.

As for `CCN1C(=O)N(C)[C@@H](c2ccccc2)C(C(=O)OC)=C1C`, the Potency entry in assay [1], in assay [4] and in assay [3] was “inactive” throughout.

For the compound `COC(=O)CCCC1=CC2=C(c3ccccc3)C(=O)C(C)(OC(=O)C3CCCC3)C(=O)C2=CN1CCCOC(C)C` (stereo not given), the Potency entry in assay [1] and in assay [3] was “inactive” in each case.

Take `COC(=O)N1C2CC(=O)O[C@@H]3c4cc5c(cc4[C@]1(C)[C@@]3(Br)c1ccccc12)OCO5`: the Potency in assay [1] was 1510 nM (active); in assay [4], 1690 nM (active); in assay [3], 1200 nM (active).

Turning to `COC(=O)C1=C(C(=O)OC)[C@@H]2N(C)c3ccc(OC)cc3[C@@]23C[C@@H](C(=O)OC)N(S(=O)(=O)c2ccc(OC)cc2)C3=N1`, the Potency entry in assay [1] and in assay [3] was “inactive” in each case.

Consider `C#CCCCON=C1C[C@@H](O)[C@@H](O)[C@@H]2[C@H]3C(=O)N([C@@H](C)c4ccccc4)C(=O)[C@@H]3CC[C@H]12`, for which the Potency result in assay [1] and in assay [3] was “inactive” throughout.

As to `COC(=O)N1C2=C(c3ccccc3[C@@H]1CC(=O)Nc1ccc3ccc4cccc5ccc1c3c45)[C@@H]1C(=O)N(c3ccccc3)C(=O)[C@@H]1[C@H](C)C2`, the Potency in assay [1], in assay [4] and in assay [3] was 1510 nM (active) throughout.
